tim10-1 inh – growth inhibitors of tim10-1 mutant yeast, primary screen, luminescence, uHTS | S. cerevisiae tim10-1 ts strain growth, BacTiter-Glo, 24 h | hit rate 2.2% among 330,000 | inhibition, % at 20 µM;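 active = inhibition of at least 40%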;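 also: mutant grown at 25 °C; 0% = DMSO wells with yeast and 100% = wells holding no yeast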
SKKanGAS inh – S. pyogenes SKKanGAS growth inhibitors in kanamycin, primary screen, streptokinase expression inhibitor project, SKKanGAS strain, BacTiter-Glo luminescence | hit rate 1.3% among 300,000 | inhibition, % at 7.5 µM | 6 h;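 active = mean replicate score, as percent of positive control median, at least 50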;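 also: strain carries kanamycin resistance gene driven by streptokinase promoter and grows in 40 µg/ml kanamycin; loss of luminescence reflects streptokinase promoter inhibition or plain growth inhibition; 0% = median of DMSO wells and 100% = positive control at its reference dose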
EBI2 block – EBI2 receptor antagonists, beta-arrestin recruitment, primary screen, cell-based, luminescence, 7a,25-OHC stimulation, uHTS; G-protein coupled receptor 183 (Homo sapiens), P32249; 7a,25-OHC stimulated; inhibition, % at 5 µM; hit rate 0.81% among 360,000; AID 651636, 2012; in the data active = inhibition above about 38%;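 also: enzyme fragment complementation signal reports receptor beta-arrestin coupling in cells; 0% = agonist plus DMSO wells and 100% = wells without agonist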
Target sequence (P32249 whole entry, looked up, the tested form may be a part): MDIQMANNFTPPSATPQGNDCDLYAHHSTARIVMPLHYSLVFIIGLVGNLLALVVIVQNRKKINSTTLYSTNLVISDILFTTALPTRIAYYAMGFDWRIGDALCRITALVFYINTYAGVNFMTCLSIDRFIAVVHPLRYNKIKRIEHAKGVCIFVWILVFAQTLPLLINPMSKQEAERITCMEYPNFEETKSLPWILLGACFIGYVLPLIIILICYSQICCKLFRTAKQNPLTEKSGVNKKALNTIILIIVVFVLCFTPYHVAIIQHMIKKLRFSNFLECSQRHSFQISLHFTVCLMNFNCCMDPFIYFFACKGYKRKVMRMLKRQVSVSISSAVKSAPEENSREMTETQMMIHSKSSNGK
PfHsp90 yeast 2 – growth inhibition of PfHsp90-expressing yeast, primary screen, antimalarial PfHsp90 inhibitor project, S. cerevisiae, BacTiter-Glo luminescence, single point, set 2; BacTiter-Glo ATP, 48 h; yeast lacking PDR1 and PDR3 efflux regulators; inhibition, % at 9.4 µM; hit rate 0.32% among 310,000;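 active = every replicate shows inhibition above about 80%, whatever the replicate mean, limit read from the data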;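 also: 0% = DMSO neutral controls and 100% = 20 µM radicicol positive controls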
tim23-1 inh – growth inhibitors of tim23-1 mutant yeast, primary screen, luminescence, uHTS | S. cerevisiae tim23-1 growth, BacTiter-Glo luminescence, 24 h | AID 463212, 2010 | inhibition, % at 20 µM | hit rate 1.3% among 330,000;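 active = growth inhibition of the mutant yeast at or above 50%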;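 also: temperature-sensitive mutant grown at 25 °C; plate controls were DMSO-treated mutant yeast for no effect and medium wells lacking yeast for full effect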
TIM10 inh – growth inhibitors of isogenic TIM10 control yeast, primary screen, counter-screen for tim10-1 yeast inhibitor project, luminescence, uHTS; S. cerevisiae TIM10 strain growth, BacTiter-Glo luminescence, 24 h; inhibition, % at 10 µM; hit rate 1.4% among 330,000;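 active = inhibition of 40% or more at the single tested concentration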;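 also: wild-type TIM10 isogenic control strain grown at permissive 25 °C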
TIM10 conf – growth inhibitors of wild-type TIM10 yeast, confirmation, counter-screen for tim10-1 synthetic lethality project, single concentration, luminescence, S. cerevisiae; inhibition, % at 10 µM; hit rate 63% among 4,600; S. cerevisiae tim10 strain growth, BacTiter-Glo luminescence, 24 h; shares compounds with TIM10 inh;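 active = inhibition of yeast growth at or above a set limit in either of two replicates at 10 µM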;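 also: this counterscreen used the strain with wild-type TIM10; 0% = yeast with DMSO and 100% = medium wells lacking yeast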
* marks the source's active call; other numbers are inactive results; · = not tested or not shown. Most compounds without a hit are left out; they make up all but 4.7% or so of the library.

SMILES | tim10-1 inh | SKKanGAS inh | EBI2 block | PfHsp90 yeast 2 | tim23-1 inh | TIM10 inh | TIM10 conf
O=C(C1CCCN(S(=O)(=O)c2cccc3nsnc23)C1)N1CC=C(c2ccccc2)CC1 (configuration not stated) | 14.7 | · | 9.4 | -29.4 | 6.3 | 26.4 | ·
CCOC(=O)C1=C(O)C(=O)N(C2CCCCC2)C1 | -26.9 | 0.3 | 2.3 | -8.9 | 2.3 | -3.2 | ·
CCN(CC)CCC=C(c1cccs1)c1cccs1 | · | · | 5.0 | · | · | · | ·
CC1CCN(C(=O)c2ccc(NC3=C(Cl)C(=O)N(Cc4ccccc4)C3=O)cc2)CC1 | 21.6 | · | 20.2 | · | 39.6 | 41.4* | 42.0*
CC(=O)Cc1nsc(NC(=O)c2cccc(F)c2)n1 | 27.1 | 2.2 | -1.7 | · | 27.0 | 50.1* | -3.8
COc1ccc(NC(=O)C2C3C=CC4(O3)C2C(=O)N(CCN2CCCCC2)C4C(=O)NC2CCCC(C)C2C)cc1 (configuration not stated) | 16.5 | -6.2 | -0.7 | -0.8 | 12.2 | -4.0 | ·
O=[N+]([O-])c1ccc(N/N=C\c2cccn2-c2ccccc2)nc1 | 30.2 | 6.4 | 7.6 | -11.6 | 33.9 | 43.3* | 15.0
N#CCC(=O)Nc1ccc(C(=O)NCC(c2ccco2)N2CCCCC2)cc1 (configuration not stated) | 5.0 | 3.4 | -6.4 | -0.1 | -4.1 | 7.7 | ·
COc1ccc(N2CCN(C(=O)c3ccc(Oc4ccc(C(F)(F)F)cn4)cc3)CC2)cc1 | 24.4 | 0.6 | 18.6 | 4.1 | 26.1 | 44.3* | 40.7*
N=C1N(/N=C/c2ccccc2)C(=Nc2ccccc2)C(=S)N1c1ccccc1 | 36.5 | 21.7 | 1.6 | 17.0 | 47.2 | 57.2* | 35.3*
O=C1CC(c2ccccc2)=Nc2ccccc2N1Cc1ccccc1 | 31.0 | 2.8 | 10.8 | -0.9 | 18.7 | 40.3* | 22.8
Cc1c(Cc2ccccc2)sc(NC(=O)c2ccco2)c1C(N)=O | 14.5 | 0.3 | 5.6 | -48.9 | 48.6 | 50.6* | 51.3*
C/C(CC1CC(COCC(C)C)OC1=O)=N\NC(N)=S (configuration not stated) | 13.3 | 0.9 | 4.2 | 15.6 | -9.3 | 96.4* | 2.0
O=C1C2C3C=CC(C4CC34)C2C(=O)N1/N=C/c1ccc(-c2ccc([N+](=O)[O-])cc2)o1 (configuration not stated) | 16.9 | · | -1.0 | -16.8 | 5.7 | 5.6 | ·
O=C([C@H]1O[C@@H](n2ccc(=O)[nH]c2=O)[C@H](O)[C@@H]1O)N1CCSC1 | · | · | -3.1 | · | · | · | ·
O=C(CSc1ncccn1)NC1CCS(=O)(=O)C1 (configuration not stated) | -22.6 | 1.1 | -16.1 | · | -2.8 | 4.5 | ·
COc1ccc(COC(=O)CCc2c[nH]c3ccccc23)cc1F | 13.4 | -4.5 | -6.0 | 5.2 | 27.8 | 2.6 | ·
O=C(c1cc(COc2cccc(C(F)(F)F)c2)on1)N1CCC(Oc2cccnc2)CC1 | 38.2 | -7.8 | 9.3 | 2.9 | 38.7 | 43.2* | 43.0*
COc1cc2oc(=O)cc(CN3CCN(C(C)=O)CC3)c2cc1Cl | · | · | -0.8 | · | · | · | ·
CN(C1CCCCC1)S(=O)(=O)c1ccc(S(=O)(=O)N(CC(=O)Nc2ccccc2)C2CC2)cc1 | 0.3 | 6.2 | -5.6 | -19.5 | 3.2 | 0.9 | ·
Cc1cc(NC(=O)CN2C(=O)/C(=C/c3ccc(C(C)C)cc3)SC2=S)no1 | · | · | 0.2 | · | · | · | ·
Cc1cccc(NC(=S)NN(Cc2ccccc2)c2ccccc2)c1C | 29.6 | 8.2 | 5.6 | -11.9 | 16.0 | 43.3* | -20.6
S=C(NCc1ccco1)Nc1cccc(Cl)c1Cl | 31.2 | 1.4 | -5.8 | · | 38.4 | 41.2* | 29.2
COC(=O)C1=C(N)Oc2cc(N(C)C)ccc2C1c1ccccc1OC (configuration not stated) | 29.3 | -18.4 | -31.7 | -6.3 | 20.6 | 42.3* | -0.7
Cc1ccc(NC(=O)CCC(=O)NNC(=S)Nc2ccc(F)cc2)c(C)c1 | -9.4 | -1.0 | -0.8 | -69.5 | -3.1 | 5.3 | ·
SMILES | tim10-1 inh | SKKanGAS inh | EBI2 block | PfHsp90 yeast 2 | tim23-1 inh | TIM10 inh | TIM10 conf
O=C(Nc1ccc2nc3n(c(=O)c2c1)CCCC3)c1ccccc1F | 9.2 | 0.7 | 18.4 | 13.3 | 49.4 | 23.3 | ·
Cc1cccc(-c2nc(=S)c3c(o2)CCCC3)c1 | 23.5 | -0.6 | -2.3 | · | 34.8 | 43.6* | 33.0*
COc1cccc(Nc2nnc(SCC3CCCCO3)s2)c1 (configuration not stated) | 15.9 | 7.3 | 3.8 | -11.0 | 43.3 | 36.1 | ·
CCCOc1ccc(N2CC(C(=O)NC3=NCCS3)CC2=O)cc1 (configuration not stated) | 16.3 | 16.5 | 9.8 | · | 15.0 | -9.9 | ·
C/C=C1\COC(C(=O)NCCCN2CCCC2=O)(C(F)(F)F)C=C1C=C(C)C (configuration not stated) | 8.3 | -2.2 | -3.4 | 11.3 | 24.2 | 9.3 | ·
O=C1CCCN1CCCNc1nc(NCc2cccs2)nc2ccsc12 | · | · | -7.4 | · | · | · | ·
NC(=O)/C=C\c1cn(-c2ccccc2)nc1-c1ccc2c(c1)OCCO2 | -12.1 | -3.3 | -6.2 | 10.3 | 18.1 | 14.7 | ·
CCN=C(NCC)SC1CC(=O)N(c2ccc(F)cc2)C1=O (configuration not stated) | 2.5 | -0.5 | -6.2 | · | 3.9 | -3.7 | ·
Cc1nc(-c2ccccn2)nc(SCC(=O)c2ccc(F)cc2)c1Cl | 29.1 | 84.6* | -24.9 | 13.5 | 40.8 | 40.6* | 42.0*
COCCNCc1cc(C)n(-c2cc(S(=O)(=O)N3CCOCC3)ccc2N2CCCC2)c1C | · | · | -4.0 | 2.7 | · | · | ·
CC(C)c1ccc(C(O)Cc2nc3ccccc3n2C)cc1 (configuration not stated) | 16.9 | 16.7 | 13.3 | 11.0 | 16.8 | 42.6* | -4.3
CC(c1ccccc1)n1cc(C(=O)NCc2cccnc2)nn1 (configuration not stated) | 0.4 | 5.8 | -2.6 | 28.4 | 3.3 | 51.3* | -19.6
COc1ccc(OC)c(/C=C/C(=O)OCC(=O)NCc2cccs2)c1 | 20.9 | · | 10.3 | · | 21.9 | 40.8* | 5.1
CCN(Cc1ccccc1)c1ccc(/C=N/NC(=S)NC(C)C)cc1 | 36.2 | -6.9 | 31.5 | -22.1 | 29.3 | 43.1* | 45.1*
C=CCNC(=O)c1sccc1Oc1ccc(F)cc1[N+](=O)[O-] | 13.1 | -11.4 | 2.6 | 29.2 | 7.6 | 13.9 | ·
CN(C)c1ccc(C(=O)N/N=C/c2cc(Br)cc(Br)c2O)cc1 | 25.0 | 35.0 | 10.2 | · | 31.7 | 38.9 | ·
